According to PubChem BioAssay AID2685 (National Center for Advancing Translational Sciences (NCATS), 2010):
The whole screen tested about 320,000 compounds, of which about 2,100 (0.66%) were called active. About 53% were inconclusive and are not listed. Calls follow the shape of the dose curve; as a rule, active = well fitted inhibition curve with a large enough effect in the signal ratio, with a control signal flat (not every such curve was filed as active); inconclusive = small, poorly fitted or top-dose-only effect, or effect the other way, or a change in a side signal; inactive = flat fitted curve, though single readings scatter; the % refers to the signal ratio. Only a selection was taken, and actives are over-represented in it overall.
Potency is read from the fitted curve at half-maximal effect.

Experiment: qHTS Assay for Lipid Storage Modulators in Drosophila S3 Cells;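 as to cell number change: cells counted by Cell Tracker Red CMTPX staining in the red channel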
Conditions: BODIPY lipid droplet fluorescence, 18-24 h, cells fed with added oleic acid; cell number change: measured here: cell count max response; series mostly up to 46.1 µM
Source text: NIH Molecular Libraries Probe Production Centers Network [MLPCN] NIH Chemical Genomics Center [NCGC] MLPCN Grant: 1 R03 MH085686-01 Assay Submitter (PI): Beller, Mathias; Max-Planck-Institut fur Biophysikalische Chemie NCGC Assay Overview: Storing lipids as a reservoir for energy or the anabolism of elementary metabolites is a common feature of probably all cells and is conserved from bacteria to humans. The universal cellular lipid storage organelle is the so-called lipid storage droplet (LD). Although ubiquitous, LDs share a simple structure composed of a hydrophobic core that harbors the storage lipids, which is shielded by a droplet-specific phospholipid monolayer to which proteins are attached. The current model of LD biogenesis involves an incorporation of the lipid core into the membrane leaflets of the endoplasmic reticulum (ER) followed by a subsequent budding-like maturation of a LD, which ultimately pinches off. Once released, LD volume can increase by localized lipogenesis or fusion of existing droplet. Storage lipids are re-mobilized enzymatically by lipase activity. Lipase regulation in the adipocyte is heavily studied and involves multiple components including catecholamine signaling, the LD-associated proteins Perilipin and comparative gene identification (CGI-58) and at least two lipases named hormone sensitive lipase (HSL) and adipocyte triglyceride lipase (ATGL). LD regulation outside of the adipocyte is poorly understood and only few components are known. However, there is an urgent need to learn more about ectopic fat depots as mislocalized storage of lipids, for example in the liver or muscle, is an eminent health problem associated with insulin resistance or the metabolic syndrome. We developed a laser-scanning cytometer assay to enable 1,536-well screening and combined the results of the small molecules screen with an RNAi database based on lipid storage.
Triacsin C (Sigma-Aldrich T-4540), an inhibitor of long-chain fatty acyl CoA synthetase that blocks synthesis of triglycerides, was used as a positive control for lipid under-storage. A total of 23 nL of compound solution of different concentrations were transferred to the assay plates using a Kalypsys pin tool equipped with a 1,536-pin array containing 10-nL slotted pins (FP1S10, 0.457-mm diameter, 50.8 mm long; V&P Scientific). One microliter of oleic acid (400 uM) was added, and the plate was lidded with stainless steel rubber gasket lined lids containing pinholes. […] Fluorescence was detected by excitation of the fluorophores with a 488-nm laser on an Acumen Explorer (TTP Lab Tech). The total intensity in channel 2 (500-530 nm) reflected lipid droplet accumulation. Cells were detected using channel 3 (575-640 nm) with 5-um width and 100-um depth filters. The ratio of the number of objects in PMT channel 2 over the number of objects in PMT channel 3 was also calculated. Percent activity was computed relative to an internal control (100% inhibited lipid droplet deposition due to the presence of 20 uM Triacsin C), which was added to 32 wells/plate.
In the case of COc1ccc([C@@H]2[C@@H]3C(=O)N(C(C)(C)C)C(=O)[C@@H]3[C@]3(Cc4ccc(Cl)cc4)C(=O)N(c4ccc(OC)cc4)C(=O)N23)cc1, the Potency is reported as “inactive” and the cell number change is reported as 16%. For COc1ccc(C(=O)NNC(=O)COc2ccc(Cl)cc2)c(OC)c1, the Potency was “inactive” and the cell number change was 4.95%. With C/C(=N\Nc1ccc([N+](=O)[O-])cc1)c1ccc2c(c1)OCO2 the Potency was “inactive” and the cell number change was -16.9%. With O=C(NCc1ccc2[nH]c3c(c2c1)CCCC3)c1ccc(S(=O)(=O)N2CCCCC2)cc1 the Potency was “inactive” and the cell number change was -10.5%. In the case of CC(=O)/C=C\c1ccccc1OC(=O)c1cc2ccccc2oc1=O, the Potency is reported as “inactive” and the cell number change is reported as -9.71%. In the case of O=C(c1ccc(CS(=O)c2cccc(Cl)c2)o1)N1CCN(c2ccccn2)CC1 (centres undefined), the Potency is reported as 18.4 µM (active) and the cell number change is reported as -26.2%. For COc1ccccc1/C=C/C(=O)Nc1cccnc1, the Potency was 5.8 µM (active) and the cell number change was -14.6%. With Cc1ccc(-c2csc3nc[nH]c(=O)c23)cc1C the Potency was “inactive” and the cell number change was -18.4%. With Cc1ccc(NC2OC(CO)C(O)C2O)cc1[N+](=O)[O-] (centres undefined) the Potency was “inactive” and the cell number change was -2.09%. In the case of O=C(COc1ccc2c(c1)CCC2)N1CCN(c2cccc(C(F)(F)F)c2)CC1, the Potency is reported as “inactive” and the cell number change is reported as 20.7%. With Cc1cccc(C(CC(=O)N2CCCCC2)c2ccccc2)c1O (centres undefined) the Potency was “inactive” and the cell number change was -18.8%. With CCCOc1cccc(C(=O)N(Cc2ccco2)C2CCS(=O)(=O)C2)c1 (centres undefined) the Potency was “inactive” and the cell number change was -9.39%. In the case of CCOC(=O)Cc1csc(NC(=O)/C=C/c2ccccc2Cl)n1, the Potency is reported as “inactive” and the cell number change is reported as -1.33%. With O=C(Cc1ccccc1)Nc1nc2ccccc2s1 the Potency was “inactive” and the cell number change was -15.5%. For Cn1c2ccccc2c(=O)c2cc(C#Cc3ccccn3)ccc21, the Potency was “inactive” and the cell number change was -13.6%. With Cc1nn(CC(=O)Nc2ccc(N(C)C)cc2)c(C)c1[N+](=O)[O-] the Potency was “inactive” and the cell number change was -14.5%. For O=C(Cc1csc(NC(=O)Nc2ccc(Cl)cc2)n1)NC1CCCC1, the outcome was “inactive [at 0.0737 µM]”. With COc1ccc(N2CCN(C(=O)CN3C(=O)NC4(CCCCCC4)C3=O)CC2)cc1 the Potency was 5.8 µM (active) and the cell number change was -6.83%. For COc1cc(/C=N/NC(=O)c2ccc(CN3C(=O)c4cccc5cccc3c45)cc2)cc(OC)c1O, the Potency was 3.26 µM (active) and the cell number change was -19.2%. For Cc1ccccc1-n1ncc2c1CC(C)(C)CC2NC(=O)c1snnc1C (centres undefined), the Potency was “inactive” and the cell number change was 7.34%. In the case of CN1CCN(c2ccc(NC(=O)c3ccc(-c4cccc([N+](=O)[O-])c4)o3)cc2)CC1, the Potency is reported as “inactive” and the cell number change is reported as 17.7%. For Cc1ccc(NC2=NCCC2)cc1Cl, the Potency was “inactive”. With Cc1cc(C)c2nc(NC3=NCN(CCN4CCOCC4)CN3)nc(C)c2c1 the Potency was 25.9 µM (active) and the cell number change was 3.72%. For O=C(CN1CCCCC1)N1N=C(c2cccs2)CC1c1cccs1 (centres undefined), the Potency was “inactive” and the cell number change was 18.5%. In the case of CCCc1cc(=O)oc2cc(OCC(=O)N3C[C@H]4C[C@@H](C3)c3cccc(=O)n3C4)c(Cl)cc12, the Potency is reported as “inactive” and the cell number change is reported as 3.02%. For O=S(=O)(c1ccccc1)N1CCN(S(=O)(=O)c2ccc(F)cc2)CC1, the Potency was “inactive” and the cell number change was -2.92%. In the case of CCN(CC)c1ccc(NC(=S)NC(=O)C2CCC2)cc1, the Potency is reported as 4.11 µM (active) and the cell number change is reported as -16.8%. For COc1ccccc1-c1nnc(SCC(=O)Nc2ccc(S(N)(=O)=O)cc2)n1N, the Potency was “inactive” and the cell number change was 6.66%. For Cc1ccc(NS(=O)(=O)c2cc(C(=O)N3CCN(C)CC3)ccc2C)cc1C, the Potency was “inactive”. With Cc1noc(C)c1S(=O)(=O)N1CCC(C(=O)Nc2ccc(OC(F)(F)F)cc2)CC1 the Potency was 18.4 µM (active) and the cell number change was -15.1%. With O=C(NCCN1C(=O)S/C(=C\c2ccc(F)cc2)C1=O)c1cccc(S(=O)(=O)N2CCOCC2)c1 the Potency was 13 µM (active). For N#C/C(=C\c1c[nH]c2ccccc12)c1nnc2n1CCCCC2, the Potency was “inactive” and the cell number change was 6.3%. For Cc1sc(NC(=O)/C=C/c2ccco2)c(C(=O)O)c1C, the Potency was “inactive” and the cell number change was 4.19%. With CCOC(=O)N1CCN(C(=O)c2ccc3c(=O)n(CCOC)c(=O)[nH]c3c2)CC1 the Potency was “inactive” and the cell number change was 1.58%.
